# This is a sample that favours compounds with a hit; in the whole collection about 15% have one here.
# DT40 TDP1 CPT = growth inhibition of DT40 Tdp1-/-;hTDP1 cells with camptothecin (screen for TDP1 inhibitors). chicken DT40 Tdp1-/-;hTDP1 cells + 20 nM CPT, ATP luminescence, 48 h. Potency, µM (titrated, usually from 46.2 µM), inactives show top-dose activity change, negative = growth inhibition, most hits filed as inhibitors. 12% of 420,000 active. AID 686979; also: nearly all actives have a fitted effect of over 55% in size
#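 Chicken DT40 Tdp1-/- cells complemented with human TDP1, 400 cells/well, exposed to compounds plus 20 nM camptothecin for at least 48 h at 37 C; viability read as ATP content by CellTiter-Glo luminescence.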
# ALOX12 inh = inhibitors of human 12S-lipoxygenase ALOX12. Potency, µM (doses to about 108 µM), without a hit: at the top dose activity change, negative = inhibition, usual class: inhibitors. P18054. AID 1671190. 1.1% of 580,000 active. purified 12hLO, xylenol orange hydroperoxide absorbance
# Target sequence (P18054 whole entry, looked up): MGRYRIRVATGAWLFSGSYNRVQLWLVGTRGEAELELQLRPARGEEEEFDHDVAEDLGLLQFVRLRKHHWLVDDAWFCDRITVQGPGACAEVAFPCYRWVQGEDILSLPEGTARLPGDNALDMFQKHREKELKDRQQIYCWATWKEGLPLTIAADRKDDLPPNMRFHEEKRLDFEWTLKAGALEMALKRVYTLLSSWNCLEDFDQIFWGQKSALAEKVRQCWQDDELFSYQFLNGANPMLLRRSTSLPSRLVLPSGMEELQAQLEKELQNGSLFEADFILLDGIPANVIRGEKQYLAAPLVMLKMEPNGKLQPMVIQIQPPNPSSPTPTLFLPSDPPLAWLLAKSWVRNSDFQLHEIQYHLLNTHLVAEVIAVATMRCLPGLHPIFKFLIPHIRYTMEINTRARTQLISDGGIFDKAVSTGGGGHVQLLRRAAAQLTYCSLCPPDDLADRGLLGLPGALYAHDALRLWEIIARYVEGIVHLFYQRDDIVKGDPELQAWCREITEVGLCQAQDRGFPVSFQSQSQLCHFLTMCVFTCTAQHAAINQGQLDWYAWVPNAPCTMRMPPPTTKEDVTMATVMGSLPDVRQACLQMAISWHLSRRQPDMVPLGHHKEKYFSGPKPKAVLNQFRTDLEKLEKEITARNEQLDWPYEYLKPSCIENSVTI
#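 Purified human 12hLO (150 nM final) in 25 mM Hepes, 0.01% Triton X-100, pH 7.0 was preincubated 15 min at room temperature with compound. Then 40 uM arachidonic acid was added, 30 min. Hydroperoxide was read by Fe-XO absorbance ratio 573/405 nm.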
# Gal4-VP16 FLuc = counter-screen for ROR gamma inhibitors: Gal4-VP16 reporter. Drosophila S2 Gal4-VP16 UAS-luciferase, luminescence, 20 h. Potency, µM (highest dose often 53.6 µM), inactives show at the top dose activity, negative = inhibition, actives largely listed as inhibitors. 3.5% of 310,000 active. AID 2546;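 also: Gal4-VP16 expression switched on by copper sulfate through the metallothionein promoter; nearly all actives have a fitted effect of over 50% in size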
# ELG1 repair inh = inhibitors of ELG1-dependent DNA repair in HEK293T cells. HEK293T ELG1-luciferase reporter, luminescence, 16 h; DNA damage induced by 5-fluorouridine. Potency, µM (titrated, usually from 46.1 µM), for the others: top-dose activity change, negative = inhibition, hits mostly inhibitors. 2.3% of 330,000 active. AID 504467; also: nearly all actives have a fitted effect of over 55% in size
#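 Step one: seed 2,000 cells per well. Step two: pin-transfer compound or DMSO alongside 5-fluorouridine. Step three: incubate 16 hr, 37 °C, 5% CO2. Step four: add ONE-Glo, wait 30 min, read luminescence.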
# TDP1 cell noCPT = qHTS for Inhibitors of human tyrosyl-DNA phosphodiesterase 1 (TDP1): qHTS in cells in absence of CPT; 15% of 420,000 active; DT40 Tdp1-/- hTDP1 cells, no CPT, ATP luminescence, 48 h; Potency, µM (top dose mostly 46.2 µM), inactives show top-dose activity change, negative = growth inhibition, hits mostly inhibitors; also: nearly all actives have a fitted effect of over 55% in size
#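 Stably hTDP1-transfected Tdp1-null chicken DT40 cells were treated with library compounds minus camptothecin and grown for at least 48 hr at 37 °C, after which cellular ATP was quantified by luminescence.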
# RORg inh = ROR gamma (mouse) transcription inhibition; P51450; Drosophila S2 Gal4-RORgamma UAS-luciferase reporter, 20 h; Potency, µM (titrated, usually from 53.6 µM), inactives show top-dose activity change, negative = inhibition, actives largely listed as inhibitors; 5.4% of 310,000 active; AID 2551; also: nearly all actives have a fitted effect of over 60% in size
#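 Drosophila Schneider cells stably carrying a metallothionein-driven Gal4 DBD–ROR gamma fusion and a UAS-Photinus luciferase reporter were exposed to compound for 1 hr, then induced with copper sulfate (700 uM final) for 20 hr at ambient temperature before luminescence reading.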
# * = called active by the depositor; u = inconclusive; x = no result given; [ ] = another dose, or the depositor's remark. Calls follow the shape of the dose curve; as a rule, active = well fitted curve in the direction sought with a large enough effect; inconclusive = small, poorly fitted or top-dose-only effect, or another doubt; inactive = no such curve, though single readings can be large; an effect the other way counts as inactive or inconclusive. % is scaled to controls: 0 for no effect and ±100 for the full control effect; potency is read from the fitted curve at half-maximal effect.
SMILES,DT40 TDP1 CPT,ALOX12 inh,Gal4-VP16 FLuc,ELG1 repair inh,TDP1 cell noCPT,RORg inh
C=CCC(NC(C)=O)C(=O)O (centres undefined),x,6.7%,x,x,x,x
C#CCN(C)Cc1nc(C2(O)CCN(C(=O)c3cccc(F)c3)CC2)cs1,x,69.4%[176 µM],x,x,x,x
COc1ccccc1N1CCN(c2ccc(-c3nc(-c4ccccc4)no3)cc2[N+](=O)[O-])CC1,11.6µM*,-22.9%,x,x,9.2µM*,x
CCOc1ccc(NC(=O)c2cc3c(=O)n(C)c4ccccc4c3n2C)cc1,8.2µM*,216.4%,-4.7%,7.6%,16.4µM*,3.4%
CCN(CC)C(=O)Cn1c(=O)cc(C)c2c(C)nn(C)c21,1.7%,-4.1%,x,x,-13.4%,x
NC(=O)c1sc2nc(-c3ccccc3)c3c(c2c1N)CCCC3,u,-24.5%,-3.1%,-9.2%,16.4µM*,1.9%
O=C(C1CCCCC1)N1CCC2(CC1)CC(N(Cc1ccc(F)cc1)C1CC1)CCO2 (centres undefined),x,31.9%,x,x,x,x
CC(C)C[C@H]1CNC(=O)C(=O)N1C[C@@H]1CCCN1C[C@H](Cc1ccccc1)N1C[C@H](Cc2ccccc2)N(CC2CCCCC2)C(=O)C1=O,u,u,x,x,-29.7%,x
COc1ccc(-c2noc(C(C)NC(=O)c3ccco3)n2)cc1 (centres undefined),18.4µM*,-18.1%,x,x,14.6µM*,x
CC(NC(=O)CC1(C(=O)O)CCCCC1)c1ccc2c(c1)CCCC2 (centres undefined),x,-7.9%,x,x,x,x
N#Cc1ccc(COC(=O)c2ccc3c(c2)NC(=O)CS3)cc1,x,-6.2%,x,x,x,x
Cc1cccc(C)c1NC(=O)CN1CCN(C(=O)CNC(=O)c2ccc(-c3ccccc3)cc2)CC1,u,-10.7%,x,x,16.4µM*,x
CC(C)(CO)N=C1NS(=O)(=O)c2cc([N+](=O)[O-])ccc21,-16.9%,-10.0%,u,1.9%,u,u
O=C1NC2(CCCN(C(=O)c3ccc4c(c3)OCO4)C2)COc2ccccc21 (centres undefined),x,35.7%,x,x,x,x
COc1ccccc1NS(=O)(=O)c1cc(NC(=O)Cc2n[nH]c(=O)c3ccccc23)ccc1Cl,u,-0.3%,x,23.1µM*,u,x
Clc1cc(Br)ccc1OCCn1ccnc1,-0.2%,0.708µM*,5.8%,28.5%,-27.2%,-24.3%
O=C(CCS(=O)(=O)c1ccccc1)N(Cc1cccnc1)c1nc2c(Cl)cccc2s1,5.17µM*,2.4%,x,x,5.17µM*,x
CS(=O)(=O)c1ccc(Nc2nc(C(N)CCc3ccccc3)cs2)cc1 (centres undefined),23.1µM*,11.2%,x,x,20.6µM*,x
Cc1c(C(=O)O)cccc1-c1ccc(/C=N/Nc2ccc(Br)cc2)o1,-3.8%,44.7µM*,-7.8%,u,-24.6%,30.9%
Cc1ccc(Nc2c3c(nc4ccccc24)CCC3)cc1F,20.6µM*,u,x,x,16.4µM*,x
COc1ccccc1-c1nn(CCC(=O)Nc2cccc(C(C)=O)c2)c2nc(C)cc(C)c12,u,u,x,x,16.4µM*,x
CCc1c(C(=O)Nc2ccc(S(=O)(=O)N3CCOCC3)cc2)csc1C,23.1µM*,-3.6%,-8.2%,-29.8%,18.4µM*,24.7%
COc1ccc(CC(=S)N2CCOCC2)cc1,u,u,24.4%,20.5%,18.4µM*,37.3%
COc1ccc(C(=O)N2CCC3(CC2)N=C(c2ccc(C)cc2)NO3)cc1F,x,1.7%,x,x,x,x
Cc1ccc2oc(-c3ccc(C)c(NC(=O)c4ccccc4[N+](=O)[O-])c3)nc2c1,x,1.5%,x,x,x,x
SMILES,DT40 TDP1 CPT,ALOX12 inh,Gal4-VP16 FLuc,ELG1 repair inh,TDP1 cell noCPT,RORg inh
COc1cccc(C(=O)N2C(C(=O)NCC(C)C)COC23CCN(C(=O)c2ccccc2F)CC3)c1 (centres undefined),x,-0.5%,x,x,x,x
COc1ccc(C(=O)Nc2ccc(Nc3ccccc3)cc2)cc1[N+](=O)[O-],23.1µM*,0.0%,-1.1%,u,20.6µM*,u
CN(C)CCNc1oc(-c2ccc(F)cc2)nc1S(=O)(=O)c1ccc2c(c1)OCCO2,x,31.6µM*,x,x,x,x
CCCCCCCCN1C(=O)[C@H](CC(=O)N2CCOCC2)C[C@@]2(C(=O)OC)CCCCC=C12,18.4µM*,-8.2%,x,x,14.6µM*,x
COc1ccc(S(=O)(=O)N2CCOC23CCN(S(=O)(=O)c2c(C)cc(C)cc2C)CC3)cc1,u,-13.2%,x,u,16.4µM*,x
Cc1cnc(C(=O)NCc2sccc2C)cn1,x,4.0%,x,x,x,x
Cc1ccccc1-n1c(=O)n(Cc2ccccc2)c(=O)c2[nH]cnc21,0.3%,0.0%,12.6%,-0.8%,-4.7%,0.282µM*
CCOC(=O)C1=C(c2ccccc2)NC(=S)NC1c1ccc(C)c([N+](=O)[O-])c1 (centres undefined),23.1µM*,-3.6%,11.2µM*,u,16.4µM*,u
COc1ccc(NC(=O)CSCC(=O)Nc2ccccc2N2CCCC2)cc1,-21.3%,-12.7%,x,-16.1%,-25.1%,x
O=C1CC(c2ccccc2)Cc2[nH]c(=O)c(-c3nc(-c4cccc(Cl)c4)cs3)cc21 (centres undefined),5.17µM*,-24.3%,x,x,5.17µM*,x
NC(=O)c1ccc[n+](CC(=O)c2ccc(NC(=O)c3ccccc3)cc2)c1,1.7%,0.0%,2.6%,8.2%,-10.3%,18.9%
Cc1ccc(CNC(=O)Cn2cc(C(=O)c3ccc(Cl)cc3)c(=O)c3ccc(C)nc32)cc1,16.4µM*,-10.1%,x,x,16.4µM*,x
Cc1cccc(NC(=O)NCC2CCOCC2)c1C,x,26.4%,x,x,x,x
Cc1ccc(-c2cccc(C(=O)NCc3ccccc3)n2)c2ccccc12,u,-6.4%,-3.8%,-1.8%,u,-13.6%
O=C(c1cc2ccccc2oc1=O)N(Cc1ccc2c(c1)OCO2)Cc1ccco1,u,0.0%,0.6%,-5.0%,9.2µM*,u
COc1ccc2c(c1)c(C(=O)N/N=C/c1ccccc1Cl)c(C)n2C,20.6µM*,u,13.8%,-16.4%,8.2µM*,-34.5%
Cc1cc(NCCN2CCOCC2)n2nc(C)c(-c3ccccc3)c2n1,-16.0%,304.1%,10µM*,2.6%,u,8.91µM*
CCCc1cc(=O)oc2c(C)c(OCC(=O)OC(C)(C)C)ccc12,x,-15.4%,x,x,x,x
Cc1cccc(CNc2cc(-c3ccoc3)ncn2)c1,u,17.8µM*,-24.0%,x,u,-5.7%
Cc1noc(C)c1S(=O)(=O)N1CCC(N(CCC(C)C)C2CCOCC2)CC1,x,12.6%,x,x,x,x
COc1cccc(C(=O)Nc2ccccc2N2CCCC2)c1,18.4µM*,u,0.5%,-5.4%,u,7.9%
